Drawing on ChEMBL document CHEMBL3988442, “University of Dundee, Small-Polar-MMV Screening Library” (2021), this text covers Percent Effect for eleven compounds.

Holding throughout (set-up): scale not given: direction of the effect not stated beside the values
Experiment [1] deals with Protein translocase subunit SecA (Escherichia coli (strain K12)) (UniProt P10408). The experiment can be described thus: Assay to Identify E. coli SecA ATPase Inhibitors. Particulars: 30 µM. The class given is functional.
Experiment [2] deals with T1, Ubiquitin-activating enzyme e1, putative (Leishmania donovani (strain BPK282A1)) (UniProt E9BSI1).
T1 sequence (whole entry): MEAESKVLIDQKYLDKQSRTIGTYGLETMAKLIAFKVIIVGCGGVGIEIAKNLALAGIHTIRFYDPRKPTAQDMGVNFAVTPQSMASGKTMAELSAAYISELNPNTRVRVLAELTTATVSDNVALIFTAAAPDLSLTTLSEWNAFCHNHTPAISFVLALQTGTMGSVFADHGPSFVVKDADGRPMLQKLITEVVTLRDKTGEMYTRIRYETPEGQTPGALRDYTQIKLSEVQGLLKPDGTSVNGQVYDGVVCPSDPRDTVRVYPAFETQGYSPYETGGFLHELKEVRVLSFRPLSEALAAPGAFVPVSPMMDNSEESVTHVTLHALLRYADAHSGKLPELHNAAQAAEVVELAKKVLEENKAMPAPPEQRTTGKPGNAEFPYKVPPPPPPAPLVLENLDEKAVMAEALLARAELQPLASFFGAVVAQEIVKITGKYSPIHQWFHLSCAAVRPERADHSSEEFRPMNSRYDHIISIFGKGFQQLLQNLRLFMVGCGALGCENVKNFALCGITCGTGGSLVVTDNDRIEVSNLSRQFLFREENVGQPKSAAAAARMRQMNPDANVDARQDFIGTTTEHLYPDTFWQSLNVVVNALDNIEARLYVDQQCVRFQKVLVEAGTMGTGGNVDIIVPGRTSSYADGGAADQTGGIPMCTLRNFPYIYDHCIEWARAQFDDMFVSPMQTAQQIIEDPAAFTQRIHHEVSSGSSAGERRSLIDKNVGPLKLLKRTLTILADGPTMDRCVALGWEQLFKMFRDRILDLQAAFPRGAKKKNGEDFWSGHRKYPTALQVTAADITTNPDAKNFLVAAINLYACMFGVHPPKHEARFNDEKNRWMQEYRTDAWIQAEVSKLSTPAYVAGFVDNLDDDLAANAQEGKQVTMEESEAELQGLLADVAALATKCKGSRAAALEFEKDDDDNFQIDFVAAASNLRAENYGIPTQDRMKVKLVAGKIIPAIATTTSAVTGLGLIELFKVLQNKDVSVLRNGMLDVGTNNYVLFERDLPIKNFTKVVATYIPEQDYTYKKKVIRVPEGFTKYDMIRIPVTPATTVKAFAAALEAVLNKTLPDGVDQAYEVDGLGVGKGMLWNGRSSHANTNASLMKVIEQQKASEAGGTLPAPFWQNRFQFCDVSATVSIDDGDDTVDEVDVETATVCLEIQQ
The experiment can be described thus: Leishmania donovani Ubiquitin Activating Enzyme (LdE1). Particulars: 30 µM. The experiment is classed as functional.

For experiment [3], the target named is AMP-activated protein kinase, AMPK (Homo sapiens) (UniProt P54646+O43741+P54619+Q9UGJ0+Q9Y478+Q13131+Q9UGI9). The experiment can be described thus: AMP-dependent Kinase enzyme assay. An in vitro enzyme assay that detects ADP turnover that is directly proportional to AMPK activity. This uses naive AMPK that is activated during the assay with MK-8722. The class given is functional. Particulars: 30 µM.

For experiment [4], the target named is Sialic acid-binding Ig-like lectin 9 (Homo sapiens) (UniProt Q9Y336). The experiment can be described thus: Hs-Siglec9 ALPHAscreen SOP 20170721. Particulars: 10 µM. (In general: Bead proximity is the source of the signal in Alpha formats.)
In another experiment the test system is Trypanosoma cruzi. Nature of the experiment: Trypanosoma cruzi phosphomannomutase and mannose-1-phosphate guanylyltransferase assay. The conditions noted are these: 10 µM. The experiment is classed as functional.
Experiment [5] deals with T2, Arginase-2, mitochondrial (Homo sapiens) (UniProt P78540).
T2 sequence (whole entry): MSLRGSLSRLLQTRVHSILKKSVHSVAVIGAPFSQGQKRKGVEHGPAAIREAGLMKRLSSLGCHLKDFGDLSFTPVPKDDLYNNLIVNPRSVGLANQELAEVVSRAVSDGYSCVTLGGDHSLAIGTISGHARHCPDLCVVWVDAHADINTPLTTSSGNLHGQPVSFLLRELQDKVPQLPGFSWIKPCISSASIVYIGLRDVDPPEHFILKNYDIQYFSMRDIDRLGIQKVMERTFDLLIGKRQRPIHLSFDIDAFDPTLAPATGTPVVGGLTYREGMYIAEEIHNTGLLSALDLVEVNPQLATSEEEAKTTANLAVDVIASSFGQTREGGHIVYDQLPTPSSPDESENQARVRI
The experiment can be described thus: in vitro enzyme assay to detect the production of urea directly proportional to the activity of Arginase II. Note: in the data most compounds retested in dose-response had high values. The class given is functional. The conditions noted are these: 33.3 µM.

Experiment [6] has as its target T3, Proteasome subunit beta (Trypanosoma cruzi) (UniProt O96673).
T3 sequence (whole entry): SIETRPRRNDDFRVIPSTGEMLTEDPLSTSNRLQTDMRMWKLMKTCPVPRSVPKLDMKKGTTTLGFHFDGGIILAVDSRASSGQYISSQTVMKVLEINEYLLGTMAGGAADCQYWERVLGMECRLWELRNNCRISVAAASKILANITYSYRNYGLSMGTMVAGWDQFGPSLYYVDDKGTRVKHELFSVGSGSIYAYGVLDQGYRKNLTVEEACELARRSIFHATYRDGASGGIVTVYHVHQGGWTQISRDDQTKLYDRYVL
The experiment can be described thus: Trypanosoma cruzi proteasome chymotrypsin-like activity (TcProtChymo) assay. Note: in the data most compounds retested in dose-response had high values. The experiment is classed as functional. Particulars: 9.37 µM.

The species entered for another experiment is Homo sapiens. The experiment can be described thus: To identify inhibition of the IFN signalling (Jak-Stat) pathway via expression of an eGFP reporter gene under the control of an IFN-stimulated response element (ISRE) containing MxA promoter. The experiment is classed as functional. Particulars: 30 µM. A general note: A reporter such as luciferase makes a cellular process visible.

Experiment [7] has as its target T4, Tyrosyl-tRNA synthetase, putative (Trypanosoma cruzi (strain CL Brener)) (UniProt Q4DSP6).
T4 sequence (whole entry): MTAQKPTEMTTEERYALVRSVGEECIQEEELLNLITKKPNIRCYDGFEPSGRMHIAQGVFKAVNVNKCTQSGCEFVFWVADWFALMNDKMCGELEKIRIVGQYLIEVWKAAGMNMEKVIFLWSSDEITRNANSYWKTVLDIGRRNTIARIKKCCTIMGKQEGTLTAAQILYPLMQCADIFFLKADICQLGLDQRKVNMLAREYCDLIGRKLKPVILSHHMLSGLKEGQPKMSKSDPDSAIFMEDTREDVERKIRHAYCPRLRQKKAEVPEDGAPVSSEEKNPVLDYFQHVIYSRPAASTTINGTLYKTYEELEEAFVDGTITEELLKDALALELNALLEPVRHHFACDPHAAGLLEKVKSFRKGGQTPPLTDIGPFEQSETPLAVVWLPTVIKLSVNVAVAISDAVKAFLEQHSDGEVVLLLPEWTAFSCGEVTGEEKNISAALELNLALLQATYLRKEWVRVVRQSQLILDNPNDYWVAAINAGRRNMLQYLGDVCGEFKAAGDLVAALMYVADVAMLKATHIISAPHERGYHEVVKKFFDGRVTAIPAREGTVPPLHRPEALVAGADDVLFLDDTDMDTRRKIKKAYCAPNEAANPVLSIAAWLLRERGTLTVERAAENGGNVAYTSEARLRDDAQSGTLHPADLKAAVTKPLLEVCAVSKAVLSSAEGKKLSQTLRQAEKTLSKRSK
The experiment can be described thus: Trypanosoma cruzi tyrosyl tRNA synthetase (TcYRS) _High Tyrosine SOP. Note: in the data most compounds retested in dose-response had high values. The experiment is classed as functional. Particulars: 30 µM.

Experiment [8] addresses T4, Tyrosyl-tRNA synthetase, putative (Trypanosoma cruzi (strain CL Brener)). The experiment can be described thus: Trypanosoma cruzi tyrosyl tRNA synthetase (TcYRS) SOP. The experiment is classed as functional. The conditions noted are these: 30 µM.
Experiment [9] deals with Chromo domain-containing protein 1 (Saccharomyces cerevisiae (strain ATCC 204508 / S288c) (Baker's yeast)) (UniProt P32657). The experiment can be described thus: ScCHD-1 Enzyme Inhibition Assay. Note: in the data most compounds retested in dose-response had high values. The experiment is classed as functional. The conditions noted are these: 30 µM.

For some of these results: Results with a measured potency or affinity are listed apart.

Chain of Sialic acid-binding Ig-like lectin 9 (Homo sapiens) (Q9Y336 whole entry): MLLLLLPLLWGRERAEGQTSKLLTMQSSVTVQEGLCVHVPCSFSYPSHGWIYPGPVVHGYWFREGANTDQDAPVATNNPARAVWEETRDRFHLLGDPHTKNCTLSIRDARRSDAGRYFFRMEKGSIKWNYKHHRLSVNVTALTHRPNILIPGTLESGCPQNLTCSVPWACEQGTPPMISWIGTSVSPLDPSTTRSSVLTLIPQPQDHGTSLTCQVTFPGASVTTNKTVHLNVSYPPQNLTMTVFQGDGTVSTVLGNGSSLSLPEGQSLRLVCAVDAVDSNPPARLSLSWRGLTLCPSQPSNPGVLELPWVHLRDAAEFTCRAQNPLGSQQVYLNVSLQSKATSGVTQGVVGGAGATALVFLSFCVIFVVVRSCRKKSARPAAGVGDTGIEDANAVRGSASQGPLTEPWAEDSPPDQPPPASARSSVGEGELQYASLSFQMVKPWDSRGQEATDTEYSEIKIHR
Chain of Protein translocase subunit SecA (Escherichia coli (strain K12)) (P10408 whole entry): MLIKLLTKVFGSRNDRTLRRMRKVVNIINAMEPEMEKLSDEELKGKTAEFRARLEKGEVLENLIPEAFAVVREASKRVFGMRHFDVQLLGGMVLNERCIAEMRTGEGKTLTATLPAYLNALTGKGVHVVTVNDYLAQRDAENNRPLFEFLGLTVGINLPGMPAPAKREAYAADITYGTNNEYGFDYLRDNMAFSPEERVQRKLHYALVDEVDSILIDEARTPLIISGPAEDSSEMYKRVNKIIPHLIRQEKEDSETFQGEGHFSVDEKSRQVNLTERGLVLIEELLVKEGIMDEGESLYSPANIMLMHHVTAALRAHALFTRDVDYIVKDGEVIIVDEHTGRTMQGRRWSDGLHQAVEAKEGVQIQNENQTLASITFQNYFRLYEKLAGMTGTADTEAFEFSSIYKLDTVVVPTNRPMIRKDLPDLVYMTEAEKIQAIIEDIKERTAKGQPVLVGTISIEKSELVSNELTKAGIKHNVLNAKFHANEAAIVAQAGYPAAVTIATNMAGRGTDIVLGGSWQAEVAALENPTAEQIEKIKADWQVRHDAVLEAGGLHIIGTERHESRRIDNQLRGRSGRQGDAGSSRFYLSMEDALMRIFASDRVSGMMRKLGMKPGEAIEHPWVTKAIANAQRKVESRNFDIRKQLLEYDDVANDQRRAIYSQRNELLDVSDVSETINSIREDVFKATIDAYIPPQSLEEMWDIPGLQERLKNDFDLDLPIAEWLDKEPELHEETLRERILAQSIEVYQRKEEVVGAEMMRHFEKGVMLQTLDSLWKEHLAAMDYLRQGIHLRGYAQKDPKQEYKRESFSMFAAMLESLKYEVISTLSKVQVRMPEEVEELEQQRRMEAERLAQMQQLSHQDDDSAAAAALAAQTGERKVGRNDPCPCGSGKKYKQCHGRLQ
Chain of Chromo domain-containing protein 1 (Saccharomyces cerevisiae (strain ATCC 204508 / S288c) (Baker's yeast)) (P32657 whole entry, the tested form may be a part): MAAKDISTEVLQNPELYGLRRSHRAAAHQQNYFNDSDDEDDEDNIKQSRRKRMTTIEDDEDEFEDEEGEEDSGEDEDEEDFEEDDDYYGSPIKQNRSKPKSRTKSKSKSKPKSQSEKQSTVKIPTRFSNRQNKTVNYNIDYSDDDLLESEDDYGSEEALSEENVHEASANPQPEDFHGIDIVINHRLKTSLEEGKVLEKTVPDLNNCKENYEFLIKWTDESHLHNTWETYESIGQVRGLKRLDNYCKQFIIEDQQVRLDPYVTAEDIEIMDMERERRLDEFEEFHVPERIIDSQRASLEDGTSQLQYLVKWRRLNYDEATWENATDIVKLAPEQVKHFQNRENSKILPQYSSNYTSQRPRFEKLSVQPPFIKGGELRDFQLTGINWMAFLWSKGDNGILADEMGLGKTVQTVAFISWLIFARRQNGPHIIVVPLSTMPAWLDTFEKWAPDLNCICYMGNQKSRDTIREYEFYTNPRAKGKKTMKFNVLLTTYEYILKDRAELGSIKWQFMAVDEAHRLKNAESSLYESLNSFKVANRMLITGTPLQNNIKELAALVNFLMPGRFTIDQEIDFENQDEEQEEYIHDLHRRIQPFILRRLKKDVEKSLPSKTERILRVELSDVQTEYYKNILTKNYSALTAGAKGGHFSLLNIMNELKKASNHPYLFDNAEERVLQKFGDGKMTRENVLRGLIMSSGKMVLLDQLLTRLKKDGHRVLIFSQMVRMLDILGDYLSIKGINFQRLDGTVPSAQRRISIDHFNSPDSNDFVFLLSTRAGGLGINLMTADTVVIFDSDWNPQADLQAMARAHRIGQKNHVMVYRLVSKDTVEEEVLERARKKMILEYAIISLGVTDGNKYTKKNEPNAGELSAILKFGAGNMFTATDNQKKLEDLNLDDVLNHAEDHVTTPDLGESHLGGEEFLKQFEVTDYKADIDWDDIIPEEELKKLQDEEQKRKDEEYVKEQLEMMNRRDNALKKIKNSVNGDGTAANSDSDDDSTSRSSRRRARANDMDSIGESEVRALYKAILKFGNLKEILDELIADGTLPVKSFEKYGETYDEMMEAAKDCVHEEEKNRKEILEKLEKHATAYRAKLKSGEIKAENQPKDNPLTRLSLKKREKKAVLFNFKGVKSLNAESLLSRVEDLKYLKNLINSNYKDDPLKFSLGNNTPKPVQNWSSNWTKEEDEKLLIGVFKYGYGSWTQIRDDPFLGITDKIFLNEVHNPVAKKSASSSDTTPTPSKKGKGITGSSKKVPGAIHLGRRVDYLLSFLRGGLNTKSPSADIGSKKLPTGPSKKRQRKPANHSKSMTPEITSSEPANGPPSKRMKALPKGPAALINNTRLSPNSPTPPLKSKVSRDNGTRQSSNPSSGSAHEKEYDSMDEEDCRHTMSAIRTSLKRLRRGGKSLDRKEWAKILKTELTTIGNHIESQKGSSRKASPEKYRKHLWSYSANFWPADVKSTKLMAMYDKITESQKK

Turning to `Cc1cnn(CC2CN(Cc3nccn3C)CCO2)c1` (stereo unspecified), the Percent Effect in experiment [1] is -2.86%; in [2], 5.41%; in experiment [3], -4.03%; in experiment [4] it was 2.01%; in the experiment with Trypanosoma cruzi, -1.95%; in experiment [5], 3.14%. Further, the Percent Effect was 1.44% in [6]; 8.74% in the experiment filed under Homo sapiens; 6.93% in [7]; 11% in [8]; -1.23% in [9].

Consider `O=S(=O)(NC1=NCN(CCc2cccs2)CN1)c1ccc(F)cc1`, for which the Percent Effect is 1.07% in experiment [1]; 4% in [2]; 3.26% in [3]; 4.09% in experiment [4]; -4.91% with Trypanosoma cruzi; -7.57% in experiment [5]. In addition, the Percent Effect in experiment [6] is 14.1%; in the experiment filed under Homo sapiens, -6.32%; in [7], 5.29%; in experiment [8], 10.3%; in experiment [9], -10.7%.

On to `Cn1cc(N2CC3(CCN(CC4CCOCC4)CC3)OCC2=O)cn1`, for which the Percent Effect is -1.91% in experiment [1]; 9.33% in [2]; 1.65% in [3]; 6.72% in [4]; -0.197% in the experiment with Trypanosoma cruzi; 2.99% in experiment [5]. For the same compound, the Percent Effect in [6] was 19.8%; in the experiment filed under Homo sapiens it was 17.2%; in [7] it was 4.23%; in [8], 12.8%; in experiment [9] it was -4.82%.

`COc1ccc(CNCC2CC2)cc1F`: the Percent Effect is -3.45% in [1]; 0% in experiment [2]; 3.06% in experiment [3]; 6.66% in [4]; 1.56% with Trypanosoma cruzi; -1.67% in experiment [5]. Further, the Percent Effect in experiment [6] was 3.47%; in the experiment listed under Homo sapiens, -5.14%; in experiment [7], 4.95%; in experiment [8], 3.66%; in experiment [9] it was -2.56%.

As to `COCc1nc(C(=O)N2CCCC2c2ccccc2C)cs1` (stereo unspecified), the Percent Effect in [1] was -2.11%; in [2] it was 3.8%; in experiment [3] it was 3.68%; in [4], 5.3%; in the experiment on Trypanosoma cruzi, 0.513%; in experiment [5], -4.09%. Also, the Percent Effect is 13.2% in experiment [6]; 16.4% in the experiment filed under Homo sapiens; 9.38% in [7]; 22.8% in [8]; -22.3% in [9].

As for `CC(=O)c1cn(CC(=O)NC(C(=O)O)C(C)C)c2ccccc12` (stereo unspecified), the Percent Effect in experiment [1] was -5.18%; in experiment [2] it was -2.67%; in experiment [3], 1.25%; in experiment [4], -4.07%; with Trypanosoma cruzi, -3.99%; in experiment [5] it was -1.04%. Moreover, the Percent Effect was 8.72% in experiment [6]; -13.9% in the experiment listed under Homo sapiens; 1.64% in experiment [7]; 1.24% in [8]; 3.17% in [9].

Turning to `COC(C(=O)N1CCN(c2cccc(Cl)c2)C(=O)C1)c1ccccc1` (stereo unspecified), the Percent Effect in experiment [1] is -1.02%; in [2], 0%; in experiment [3] it was 0.72%; in experiment [4], 1%; in the experiment with Trypanosoma cruzi, -2.7%; in experiment [5], 3.33%. Besides, the Percent Effect in experiment [6] is 14.7%; in the experiment listed under Homo sapiens, 0.627%; in [7] it was 3.7%; in [8], 9.76%; in experiment [9] it was -4.32%.

With `O=C(CCc1nccs1)N1CCN(c2ncccn2)CC1`, the Percent Effect in experiment [1] is -10.4%; in [2] it was -7.79%; in [3] it was -1.74%; in [4], -4.24%; in the experiment on Trypanosoma cruzi, 7.93%; in [5], -0.632%. For the same compound, the Percent Effect in experiment [6] was 9.3%; in the experiment filed under Homo sapiens it was 1.03%; in experiment [7], 5.71%; in [8] it was 18.8%; in experiment [9] it was -11%.

Turning to `Cc1ccc(NC(=O)NC(C)c2nc[nH]n2)s1` (stereo unspecified), the Percent Effect in [1] was -7.16%; in experiment [2] it was 5.41%; in experiment [3], 1.69%; in experiment [4], 19.6%; in the experiment on Trypanosoma cruzi, -0.293%; in experiment [5] it was 2.23%. Moreover, the Percent Effect is 9.7% in [6]; -8.4% in the experiment listed under Homo sapiens; 6.45% in experiment [7]; 13.6% in experiment [8]; -2.14% in [9].

On to `Cc1ccc(C(=O)NCCCNS(C)(=O)=O)cc1-n1cccc1`, for which the Percent Effect is -3.12% in [1]; 13.2% in experiment [2]; 12.3% in [3]; -1.07% in experiment [4]; 3.99% in the experiment with Trypanosoma cruzi; 9.47% in [5]. In addition, the Percent Effect in experiment [6] is 15.2%; in the experiment listed under Homo sapiens, 9.99%; in [7], 6.38%; in experiment [8], 10.4%; in experiment [9], -5.78%.

As to `OCCN1CCN(Cc2coc(-c3ccc(Cl)cc3)n2)CC1`, the Percent Effect is -2.69% in experiment [1]; -2.6% in experiment [2]; 3.9% in experiment [3]; 4.43% in [4]; 3% in the experiment with Trypanosoma cruzi; 4.27% in experiment [5]. Moreover, the Percent Effect in experiment [6] is 1.35%; in the experiment filed under Homo sapiens, -6.89%; in [7] it was 0%; in [8], 7.32%; in experiment [9] it was -3.24%.
